Inconclusive results are not listed. Activity calls are given as the source filed them. Calls come from the whole dose curve; as a rule, active = well fitted curve in the direction sought with a large enough effect; inconclusive = small, poorly fitted or top-dose-only effect, or another doubt; inactive = no such curve, though single readings can be large; an effect the other way counts as inactive or inconclusive.

The text below walks through data of PubChem BioAssay (NCATS).

A short description of the first experiment: qHTS assay for measurement of the activity of small molecule inhibitors on Zika virus induced Caspase-3 activity in human astrocytoma cells (AID 1224859). Particulars: SNB-19 ZIKV-induced caspase-3/7, luminescence, 6 h; series mostly up to 45.7 µM. The essentials: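 Human SNB-19 astrocytoma cells in RPMI 1640 with 10% FBS receive compound one hour ahead of Zika virus at 2 FFU/cell. After 6 h infection, caspase-3/7 activity is detected by Caspase-Glo luminescence.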
In general terms: Quantitative high-throughput screening tests each substance at several concentrations.
With `CC(=O)[C@@]1(O)CC[C@H]2[C@@H]3C[C@H](C)C4=CC(=O)C=C[C@]4(C)[C@@]3(F)[C@@H](O)C[C@@]21C`, the outcome was inactive.

In the case of `Nc1ncnc2c1ncn2[C@@H]1O[C@H](COP(=O)(O)O)[C@@H](O)[C@H]1O`, the molecule was called inactive.

In the case of `CC[C@H](C)[C@H](N)C(=O)O`, the result was inactive.

As for `C[N+](C)(C)CC(O)CC(=O)[O-]` (centres undefined), the result was inactive.

With `O=c1[nH]c2cc(C(F)(F)F)c(N3CCOCC3)cc2n(CP(=O)(O)O)c1=O`, the molecule was classed as inactive.

For the molecule `CC(=O)OC[C@H]1O[C@@](COC(C)=O)(O[C@H]2O[C@H](COC(C)=O)[C@@H](OC(C)=O)[C@H](OC(C)=O)[C@H]2OC(C)=O)[C@@H](OC(C)=O)[C@@H]1OC(C)=O`, the molecule was classed as inactive.

Turning to `C/C(=C(\CCO)SS/C(CCO)=C(\C)N(C=O)Cc1cnc(C)nc1N)N(C=O)Cc1cnc(C)nc1N`, the result was inactive.

Consider `O=C(NCCCN1CCOCC1)c1ccc(Cl)cc1`, for which the call was inactive.

Consider `NCc1ccc(S(N)(=O)=O)cc1`, for which the call was inactive.

`CCCCCCCCCCCCCCCCC(C(=O)O)C(O)(CC(=O)O)C(=O)O` (centres undefined): the molecule was called inactive.

Take `Cc1c(NC(=O)c2cccnc2)c(=O)n(-c2ccccc2)n1C`: the molecule was called inactive.

Consider `C[N+](C)(C)CC[N+]1(C)Cc2c(Cl)c(Cl)c(Cl)c(Cl)c2C1`, for which the molecule was called inactive.

Take `O=C1c2ccccc2S(=O)(=O)N1CCCCN1CCN(c2ncccn2)CC1`: the call was inactive.

As for `c1ccc2[nH]ccc2c1`, the molecule was classed as inactive.

As for `CCCCCCCCCCC(CO)CCCCCCCC` (centres undefined), the result was inactive.

For the molecule `O=C(O)CCCc1ccccc1`, the outcome was inactive.

On to `CNc1c2c(nn1C)CCCC2`, for which the outcome was inactive.

On to `CCCNC(C)C(=O)Nc1c(C)csc1C(=O)OC` (centres undefined), for which the molecule was called inactive.

The next experiment can be described thus: qHTS assay to identify small molecule inhibitors of chordoma cells - UCH-1 (AID 1259355). Note: nearly all actives have a fitted effect of over 55% in size. Particulars: UCH-1 chordoma viability, CellTiter-Glo, 48 h, combination, with auranofin plus four topoisomerase inhibitors; series mostly up to 46.1 µM. Put shortly:
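Seed 800 cells per well; incubate overnight at 37 C, 5% CO2. Add test compounds (15 concentrations), then the auranofin–topoisomerase-agent combination. Incubate 48hr, add CellTiter-Glo, wait 30min, read luminescence.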
As for `COc1ccc(C(=O)NCc2ccc(OCCN(C)C)cc2)cc1OC`, the result was inactive.

As to `COc1ccccc1OCC(O)CO` (centres undefined), the result was inactive.

Take `Cc1[nH]c(C)c(Cl)c(=O)c1Cl`: the outcome was inactive.

Turning to `CCN[C@H]1CN(CCCOC)S(=O)(=O)c2sc(S(N)(=O)=O)cc21`, the outcome was inactive.

For the molecule `C[C@]1(Cn2ccnn2)[C@H](C(=O)O)N2C(=O)C[C@H]2S1(=O)=O`, the outcome was inactive.

In the case of `CC(C)NC[C@@H](O)COc1ccc(CC(N)=O)cc1`, the result was inactive.

For the molecule `NC(=O)NC1NC(=O)NC1=O` (centres undefined), the result was inactive.

Regarding `CC(=O)OCC(=O)[C@@]1(O)CC[C@H]2[C@@H]3CCC4=CC(=O)C=C[C@]4(C)[C@@]3(F)[C@@H](O)C[C@@]21C`, the outcome was inactive.

As for `O=C(/C=C/c1ccc(O)c(O)c1)O[C@@H]1C[C@@](OC(=O)/C=C/c2ccc(O)c(O)c2)(C(=O)O)C[C@@H](O)[C@@H]1O`, the outcome was inactive.

For `Nc1ncnc(Nc2ccccc2)n1`, the result was inactive.

Consider `CCCCCCCC(=O)OCC(COC(=O)CCCCCCC)OC(=O)CCCCCCC`, for which the result was inactive.

On to `CCOC(N)=O`, for which the result was inactive.

As to `Cc1cc(-n2nc3ccc(Cl)cc3n2)c(O)c(C(C)(C)C)c1`, the outcome was inactive.

For `Cc1c(I)c(=O)n(-c2ccccc2)n1C`, the outcome was inactive.

Consider `CC(=O)N[C@@H](Cc1ccc(O)cc1)C(=O)O`, for which the outcome was inactive.

Regarding `C[C@@H](N)C(=O)O`, the result was inactive.

As to `CC(C)C[C@@H](N)C(=O)O`, the outcome was inactive.

As for `CC(C)(C)NCC(O)COc1cccc2c1CCC(=O)N2` (centres undefined), the outcome was inactive.

`CC1(C)S[C@@H]2[C@H](N=CN3CCCCCC3)C(=O)N2[C@H]1C(=O)O`: the outcome was inactive.

On to `CC(C)=CCC[C@@](C)(O)[C@H]1CC=C(C)CC1`, for which the result was inactive.

As to `CC(=O)[C@@]1(O)CC[C@H]2[C@@H]3C[C@H](C)C4=CC(=O)C=C[C@]4(C)[C@@]3(F)[C@@H](O)C[C@@]21C`, the result was inactive.

For the molecule `Nc1ncnc2c1ncn2[C@@H]1O[C@H](COP(=O)(O)O)[C@@H](O)[C@H]1O`, the outcome was inactive.

As to `CC[C@H](C)[C@H](N)C(=O)O`, the outcome was inactive.

Regarding `C[N+](C)(C)CC(O)CC(=O)[O-]` (centres undefined), the outcome was inactive.

Regarding `O=c1[nH]c2cc(C(F)(F)F)c(N3CCOCC3)cc2n(CP(=O)(O)O)c1=O`, the result was inactive.

Turning to `CC(=O)OC[C@H]1O[C@@](COC(C)=O)(O[C@H]2O[C@H](COC(C)=O)[C@@H](OC(C)=O)[C@H](OC(C)=O)[C@H]2OC(C)=O)[C@@H](OC(C)=O)[C@@H]1OC(C)=O`, the result was inactive.

For the molecule `C/C(=C(\CCO)SS/C(CCO)=C(\C)N(C=O)Cc1cnc(C)nc1N)N(C=O)Cc1cnc(C)nc1N`, the outcome was inactive.

As for `O=C(NCCCN1CCOCC1)c1ccc(Cl)cc1`, the outcome was inactive.

Consider `NCc1ccc(S(N)(=O)=O)cc1`, for which the outcome was inactive.

Turning to `CCCCCCCCCCCCCCCCC(C(=O)O)C(O)(CC(=O)O)C(=O)O` (centres undefined), the outcome was inactive.

For `Cc1c(NC(=O)c2cccnc2)c(=O)n(-c2ccccc2)n1C`, the result was inactive.

As for `C[N+](C)(C)CC[N+]1(C)Cc2c(Cl)c(Cl)c(Cl)c(Cl)c2C1`, the result was inactive.

Take `O=C1c2ccccc2S(=O)(=O)N1CCCCN1CCN(c2ncccn2)CC1`: the result was inactive.

For the molecule `c1ccc2[nH]ccc2c1`, the outcome was inactive.

Turning to `CCCCCCCCCCC(CO)CCCCCCCC` (centres undefined), the outcome was inactive.

On to `O=C(O)CCCc1ccccc1`, for which the outcome was inactive.

Turning to `CNc1c2c(nn1C)CCCC2`, the result was inactive.

For the molecule `CCCNC(C)C(=O)Nc1c(C)csc1C(=O)OC` (centres undefined), the outcome was inactive.

The nature of another experiment: qHTS assay to identify small molecule inhibitors of chordoma cells - UCH-2 (AID 1259356). Conditions: UCH-2 chordoma viability, CellTiter-Glo ATP luminescence, 48 h; series mostly up to 46.1 µM.
As to `COc1ccc(C(=O)NCc2ccc(OCCN(C)C)cc2)cc1OC`, the molecule was called inactive.

Consider `COc1ccccc1OCC(O)CO` (centres undefined), for which the result was inactive.

Consider `Cc1[nH]c(C)c(Cl)c(=O)c1Cl`, for which the call was inactive.

As for `CCN[C@H]1CN(CCCOC)S(=O)(=O)c2sc(S(N)(=O)=O)cc21`, the molecule was classed as inactive.

Consider `C[C@]1(Cn2ccnn2)[C@H](C(=O)O)N2C(=O)C[C@H]2S1(=O)=O`, for which the result was inactive.

Take `CC(C)NC[C@@H](O)COc1ccc(CC(N)=O)cc1`: the call was inactive.

For `NC(=O)NC1NC(=O)NC1=O` (centres undefined), the outcome was inactive.

Take `CC(=O)OCC(=O)[C@@]1(O)CC[C@H]2[C@@H]3CCC4=CC(=O)C=C[C@]4(C)[C@@]3(F)[C@@H](O)C[C@@]21C`: the molecule was classed as inactive.

With `O=C(/C=C/c1ccc(O)c(O)c1)O[C@@H]1C[C@@](OC(=O)/C=C/c2ccc(O)c(O)c2)(C(=O)O)C[C@@H](O)[C@@H]1O`, the molecule was called inactive.

As for `Nc1ncnc(Nc2ccccc2)n1`, the molecule was called inactive.

In the case of `CCCCCCCC(=O)OCC(COC(=O)CCCCCCC)OC(=O)CCCCCCC`, the molecule was classed as inactive.

On to `CCOC(N)=O`, for which the call was inactive.

For the molecule `Cc1cc(-n2nc3ccc(Cl)cc3n2)c(O)c(C(C)(C)C)c1`, the molecule was called inactive.

For `Cc1c(I)c(=O)n(-c2ccccc2)n1C`, the call was inactive.

In the case of `CC(=O)N[C@@H](Cc1ccc(O)cc1)C(=O)O`, the molecule was called inactive.

Take `C[C@@H](N)C(=O)O`: the outcome was inactive.

As for `CC(C)C[C@@H](N)C(=O)O`, the result was inactive.

With `CC(C)(C)NCC(O)COc1cccc2c1CCC(=O)N2` (centres undefined), the result was inactive.

With `CC1(C)S[C@@H]2[C@H](N=CN3CCCCCC3)C(=O)N2[C@H]1C(=O)O`, the call was inactive.

In the case of `CC(C)=CCC[C@@](C)(O)[C@H]1CC=C(C)CC1`, the molecule was called inactive.

On to `CC(=O)[C@@]1(O)CC[C@H]2[C@@H]3C[C@H](C)C4=CC(=O)C=C[C@]4(C)[C@@]3(F)[C@@H](O)C[C@@]21C`, for which the call was inactive.

As for `Nc1ncnc2c1ncn2[C@@H]1O[C@H](COP(=O)(O)O)[C@@H](O)[C@H]1O`, the outcome was inactive.

For the molecule `CC[C@H](C)[C@H](N)C(=O)O`, the outcome was inactive.

As to `C[N+](C)(C)CC(O)CC(=O)[O-]` (centres undefined), the call was inactive.

For `O=c1[nH]c2cc(C(F)(F)F)c(N3CCOCC3)cc2n(CP(=O)(O)O)c1=O`, the molecule was called inactive.

Take `CC(=O)OC[C@H]1O[C@@](COC(C)=O)(O[C@H]2O[C@H](COC(C)=O)[C@@H](OC(C)=O)[C@H](OC(C)=O)[C@H]2OC(C)=O)[C@@H](OC(C)=O)[C@@H]1OC(C)=O`: the result was inactive.

Turning to `C/C(=C(\CCO)SS/C(CCO)=C(\C)N(C=O)Cc1cnc(C)nc1N)N(C=O)Cc1cnc(C)nc1N`, the molecule was classed as inactive.

Turning to `O=C(NCCCN1CCOCC1)c1ccc(Cl)cc1`, the outcome was inactive.

Consider `NCc1ccc(S(N)(=O)=O)cc1`, for which the molecule was classed as inactive.

Consider `CCCCCCCCCCCCCCCCC(C(=O)O)C(O)(CC(=O)O)C(=O)O` (centres undefined), for which the molecule was classed as inactive.

Regarding `Cc1c(NC(=O)c2cccnc2)c(=O)n(-c2ccccc2)n1C`, the molecule was called inactive.

Turning to `C[N+](C)(C)CC[N+]1(C)Cc2c(Cl)c(Cl)c(Cl)c(Cl)c2C1`, the call was inactive.

Regarding `O=C1c2ccccc2S(=O)(=O)N1CCCCN1CCN(c2ncccn2)CC1`, the molecule was called inactive.

For `c1ccc2[nH]ccc2c1`, the result was inactive.

With `CCCCCCCCCCC(CO)CCCCCCCC` (centres undefined), the result was inactive.

`O=C(O)CCCc1ccccc1`: the result was inactive.

On to `CNc1c2c(nn1C)CCCC2`, for which the molecule was called inactive.

For the molecule `CCCNC(C)C(=O)Nc1c(C)csc1C(=O)OC` (centres undefined), the result was inactive.
